High-throughput results: PubChem BioAssay, University of Kansas High Throughput Screening Laboratory
mHTT CaM bind: disrupts binding of mutant huntingtin to calmodulin. P42858. AlphaScreen His-mHTT/GST-CaM binding, luminescence. inhibition, % at 15 µM. 190,000 compounds, 3.6% hits. AID 1671202;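 further: 0% = both proteins with DMSO and 100% = one protein alone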
Pf apPOL block: Pf-apPOL DNA polymerase inhibition; Recombinant Pf-apPOL, molecular beacon fluorescence, 1.5 h; inhibition, % at 10 µM; 210,000 compounds, 0.25% hits; AID 1794808
* marks the source's active call; other numbers are inactive results; i = inactive; x = not tested or not shown. An excerpt weighted towards active compounds, which were near 3.6% of everything screened. No stated cut-off is given here; in the data, active means inhibition above about 50%; inactive means the rest.

SMILES | mHTT CaM bind | Pf apPOL block
COc1ccccc1NC(=O)CN1C(=O)C2C3c4ccccc4C(c4ccccc43)C2C1=O (stereo not given) | -4 | -4
O=C1c2ccccc2C(=O)c2c1oc1c3c(ccc21)OCN(Cc1ccccc1)C3 | 11 | 14
c1ccc(Nc2nc(N3CCCCC3)nc(N3CCNCC3)n2)cc1 | 16 | 0
COc1ccc(NC(=O)c2cc(Br)ccc2OC)cc1OC | 12 | -14
CC(Cc1ccco1)NC(=O)c1c(F)cccc1Cl (stereo not given) | -13 | -3
Nc1nonc1/C(=N/O)n1cc(-c2ccccc2)nn1 | i | x
COc1ccc(C(NC(=O)C(C)C)c2ccc3cccnc3c2O)cc1OC (stereo not given) | 100* | 3
N#CC1=C(N)N(c2ccc([N+](=O)[O-])cc2)C2=C(C(=O)CCC2)C1c1cccnc1 (stereo not given) | 1 | -2
CC(C(=O)O)N1C(=O)C(=CC=Cc2ccco2)SC1=S (stereo not given) | 30 | 91*
Cc1cccc(CNC(=O)c2nn(C)c3c2CN(C(=O)CSc2ccccc2)CC3)c1 | 66* | -7
CCCn1c(=O)c(N2CCN(C(=O)C3CCCCC3)CC2)nc2ccccc21 | -12 | -6
COc1ccc(NC(=O)c2nn(-c3ccc(Cl)cc3)c(=O)c3ccccc23)cc1OC | 26 | 1
Cn1nc(C(=O)NCc2ccc(Cl)cc2)c2c1CCN(C(=O)c1ccccc1F)C2 | 43 | 14
Cc1ccc(-c2nc(-c3ccnc(N4CCOCC4)c3)no2)cc1 | -15 | 1
CN1CCN(NS(=O)(=O)c2ccc([N+](=O)[O-])cc2)CC1 | -4 | -3
Cc1ccccc1Nc1nccc(C2CCCN(C(=O)c3ccoc3)C2)n1 (stereo not given) | 20 | -4
CNC(=O)c1cc(Nc2nnc(-c3ccc(OC)cc3)c3ccccc23)ccc1OC | 50 | -30
CCCNC(=O)c1ccc2ncc3c(=O)n(-c4ccc(F)cc4)[nH]c3c2c1 | 12 | 0
O=C(c1ccc(F)c(Cl)c1)N1CCC(n2c(-c3ccoc3)nc3cccnc32)C1 (stereo not given) | 99* | -3
CC1CCC2(CC1)SCC(=O)N2c1ccc(Br)cc1 (stereo not given) | 2 | 13
CCSc1ccc(Cc2nnc(NC(=O)c3ccc(S(=O)(=O)N(C)C)cc3)o2)cc1 | 61* | -253
COc1cc([N+](=O)[O-])cc2c1OC1(C=C2)N(C)c2ccccc2C1(C)C (stereo not given) | 71* | -14
CC(C)c1c(O)nc(SCC(=O)O)[nH]c1=O | -4 | -2
Cc1ccc(C2=N/C(=C\c3coc4ccccc4c3=O)C(=O)O2)cc1C | 4 | 0
Cc1cccc(C(=O)Nc2ccc(-c3nc4ccccc4o3)c(O)c2)c1 | 4 | -1
SMILES | mHTT CaM bind | Pf apPOL block
Cc1nc(CC(=O)NC2CCc3[nH]c4c(Cl)cccc4c3C2)c(C)s1 (stereo not given) | 95* | -12
Cc1cc(C)c2c(c1)C1C=CCC1C(c1ccc(C(=O)O)cc1)N2 (stereo not given) | 74* | -1
CCN(CC)C(=O)C1CC(c2cccc(OC)c2)=NO1 (stereo not given) | -6 | -4
C=CCN(c1ccccc1)S(=O)(=O)c1ccc2nc(-c3ccccc3)[nH]c2c1 | 18 | -2
Cc1cccc2nc(CSc3n[nH]c(N)n3)cc(=O)n12 | 2 | 52*
CCOC(=O)c1cc(C)nn1C1CCN(C(=O)c2ccc(F)cc2F)CC1 | -4 | -3
O=C(Nc1ccc(F)cc1)N1CCc2nc[nH]c2C1 | -7 | -3
OC(CN1CCCCC1)Cn1c2ccc(Br)cc2c2cc(Br)ccc21 (stereo not given) | x | -4
CCOC(=O)C1CCCCN1S(=O)(=O)c1ccc2[nH]c3c(c2c1)CCCC3 (stereo not given) | 62* | 4
CC(=O)N1CCc2sc(S(=O)(=O)Nc3cccc(C)c3)cc2C1 | -5 | -4
Cc1nnsc1C(=O)NCc1c(Cl)cccc1Sc1ccc(Cl)cc1 | x | -18
O=C(NCCc1c[nH]c2ccccc12)C1CCCCC1 | 0 | 6
O=C(O)CC(NCc1ccc(Cl)c([N+](=O)[O-])c1)c1cccs1 (stereo not given) | -6 | 34
CC(=O)C1=C(C)NC(C)=C(C(C)=O)C1c1cccc([N+](=O)[O-])c1 | x | -8
Fc1ccccc1-c1nc(NCc2ccco2)c2ccccc2n1 | 5 | -6
CC1=NN(C(=O)CCc2ccccc2)C(O)(c2ccc(Br)cc2)C1 (stereo not given) | 54* | 1
O=C1Nc2ccccc2C12Oc1ccccc1C1CC(c3ccc(Cl)cc3)=NN12 (stereo not given) | 100* | -4
CSC1=NCCN1Cc1ccccc1 | x | 0
Cn1c(C(=O)NC(C)(C)C)cc2c1CCN(Cc1cccc(F)c1)C2 | 16 | -4
CC1(C)C(C=C(Cl)Cl)C1C(=O)Nc1cccc(C(=O)O)c1 (stereo not given) | -3 | -6
Clc1ccc(C2Oc3ccccc3C3=C2C(c2ccc(Cl)cc2)n2ncnc2N3)cc1 (stereo not given) | -7 | x
O=C(NCCc1ccsc1)C(=O)Nc1ccccc1F | -4 | -2
CN(C)c1ccc(C=CC(=O)c2cc3ccccc3oc2=O)cc1 | 7 | -25
O=C(c1cc(F)c(F)cc1Cl)N1CCN(c2ccccc2)CC1 | 1 | -6
Cc1ccc(N2C(=O)c3ccccc3NC2c2cccc(F)c2)cc1 (stereo not given) | -6 | 11
SMILES | mHTT CaM bind | Pf apPOL block
COCCNC(=O)CN1C(=O)/C(=C/c2ccc(Cl)cc2)Sc2ccccc21 | 11 | -5
Cc1cccc(C(=O)Nc2c3c(nn2-c2ccccc2C)CSC3)c1 | 58* | -5
COCCN=C1Nc2ccccc2NC12CCCN(C(=O)Nc1cc(F)cc(F)c1)C2 (stereo not given) | 100* | -2
O=C1NC(=O)/C(=C\c2cc(Br)c(Sc3ccc(Cl)cc3)o2)N1 | 26 | -3
O=C(Nc1ccccc1C(=O)Nc1ccc(Cl)cc1)c1ccco1 | 5 | -2
Cc1ccc(-c2nc(C=Nc3ccccn3)c(O)o2)cc1 | 9 | -2
O=C1C(=O)N(Cc2cccc(Cl)c2)c2ccccc21 | 93* | -6
COc1ccc(N2C(=O)CN(C3CCCCCC3)C3CS(=O)(=O)CC32)cc1Cl (stereo not given) | 4 | -6
COc1ccc(C2/C=C\CN(C(=O)C3CCCC3)CC(=O)N2Cc2ccc(F)cc2)cc1 (stereo not given) | 63* | -3
CCOc1ccc(C2=NC3(CCN(C(C)=O)CC3)NC(c3ccccc3O)C2)cc1 (stereo not given) | 51* | 2
COc1ccc(CCNC(=O)c2cnn3c(C)c(Cc4cc(C)ccc4C)c(C)nc23)cc1OC | 53* | -6
O=S(=O)(Nc1cccc(F)c1)c1ccc(-c2ccccc2)cc1 | 79* | -4
O=C(/C=C/c1ccc(-c2ccc([N+](=O)[O-])cc2)o1)c1ccco1 | 13 | 8
CCOc1ccc(CN2C(=O)CCC2(C)C(=O)NC(C)CC)cc1OC (stereo not given) | -2 | -6
Cc1c(Cl)c(C)c([N+](=O)[O-])c(O)c1C=Nc1cccc(O)c1 | 76* | 1
